Bioassay records (PubChem BioAssay)
This is one part of a sample in which hits are shown more often than they occur.
AMA1-RON2 inh: AMA1-RON2 (P. falciparum) interaction inhibition; AlphaScreen AMA1-biotinylated RON2 peptide binding; Potency, µM (titrated, usually from 58.2 µM), actives largely listed as inhibitors; 0.2% of 360,000 active; active means well fitted inhibition curve with a large enough effect; inconclusive means small, poorly fitted or top-dose-only effect; inactive means no such curve, though single readings can be large or run the other way; further: nearly all actives have a fitted effect of over 45% in size
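AMA1 (3D7) with his tag at 25 nM final met compounds first, then biotinylated RON2 peptide at 25 nM; detection used donor plus acceptor beads, 10 µg/mL apiece, read by AlphaScreen after 30 min at room temperature.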
Shiga inhibitor: blocks Shiga toxin action in Vero cells; 9.2% of 290,000 active; Vero cells, Shiga toxin protein synthesis inhibition reporter; inhibition, % at 38.7 µM; in the data active means inhibition mostly above about 28%, no sharp cut-off; inactive means mostly below about 43%
Marburg entry inh: blocks Marburg virus binding to or entry into cells; Marburg virus pseudotyped entry inhibition, cell reporter; Potency, µM (doses to about 37.8 µM), usual class: inhibitors; 1.8% of 300,000 active; AID 540276; calls by dose curve; tested in HEK293 cells
CHX counter: counter-screen hit for Shiga toxin inhibitors, cycloheximide | cell reporter, cycloheximide protein synthesis inhibition counterscreen | AID 2314 | max response, % | 12% of 300,000 active; in the data active means max response mostly above about 13%, no sharp cut-off; inactive means mostly below about 14%; further: read at 38.3 µM for the half of the compounds with a filed dose
LASV entry inh: Lassa virus entry inhibition; Lassa virus pseudotype entry inhibition, cell reporter; Potency, µM (series often up to 37.9 µM), most hits filed as inhibitors; 1.2% of 300,000 active; AID 540256; calls by dose curve; tested in HEK293 cells; further: nearly all actives have a fitted effect of over 50% in size
Of the large screens only hits and unclear results are named; the others gave an inactive call.

CCOC(=O)C(O)(c1ccc(NC(=S)NC(=O)c2ccc(Cl)cc2Cl)c(C)c1)C(F)(F)F (stereo not given)	Marburg entry inh inconclusive, LASV entry inh 10µM
COc1cccc(-c2nc(-c3ccccn3)no2)c1	Marburg entry inh 2.3µM, LASV entry inh 1.5µM
Cc1oc(S(=O)(=O)N(C)C)cc1C(=O)Nc1ccc(Cl)cc1	none (no result: Marburg entry inh, LASV entry inh)
O=C(NNC(=O)c1cc2ccccc2o1)c1ccc(F)cc1	none (no result: Shiga inhibitor, CHX counter)
Cc1ccc2c(Cl)cc(Cl)c(OCC(=O)N3CCCC3)c2n1	Shiga inhibitor 67, CHX counter 35
Cc1nn2c(N)c(-c3ccccc3)cnc2c1-c1ccc(Cl)cc1	Shiga inhibitor 111.6, Marburg entry inh inconclusive, CHX counter 38.5, LASV entry inh inconclusive
Cc1ccc(C(=O)Nc2ccc3c(c2)OCCO3)c(Cl)c1	none (no result: Marburg entry inh, LASV entry inh)
O=C(CSc1ncn[nH]1)Nc1ccc2c(c1)OCCO2	none
CCc1ccc(CNC(=O)c2ccc3c(c2)c(C)c(C)n3Cc2ccccc2)cc1	none (no result: AMA1-RON2 inh, Shiga inhibitor, Marburg entry inh, CHX counter)
O=C(CSc1cccc[n+]1[O-])Nc1cccc(Oc2ccccc2)c1	CHX counter 21, LASV entry inh inconclusive
COC(=O)Cn1ncc2c(C)n(Cc3ccccc3)c(C)c2c1=O	Shiga inhibitor 74, CHX counter 39 (no result: Marburg entry inh, LASV entry inh)
O=C(CC1SC(=O)N(c2ccccc2)C1=O)Nc1cccc2ccccc12 (stereo not given)	CHX counter 21
COc1ccc(NC(=O)CN(C)C(=O)c2ccccc2Sc2ncnc3sc(C)c(C)c23)cc1	Marburg entry inh inconclusive (no result: Shiga inhibitor, CHX counter)
COc1ccc(NC2=CC(=O)CC(C)(C)C2)cc1	none (no result: Marburg entry inh, LASV entry inh)
NC(=O)N/N=C/c1sc(=O)n(-c2ccccc2)c1Cl	CHX counter 16
O=C(Nc1ccc(OC(F)F)c(Cl)c1)c1ccccn1	Shiga inhibitor 93.9, Marburg entry inh inconclusive, CHX counter 41.3, LASV entry inh inconclusive
COc1ccc(/C=C2\N=C(SC)N(C)C2=O)cc1	CHX counter 12
O=C(Cc1ccccc1)OCC(=O)c1ccccc1	CHX counter 30
COc1cccc(NC(=O)c2ccc(NC(=O)C(C)(C)C)cc2)c1	Shiga inhibitor 56, Marburg entry inh inconclusive, CHX counter 54
Cc1nc(C(C)NC(=O)c2cc(COc3ccc(F)c(F)c3)on2)cs1 (stereo not given)	CHX counter 18 (no result: Marburg entry inh, LASV entry inh)
Cc1cc(=O)[nH]c(Nc2ccccc2C)n1	none
O=C(CC[C@H]1O[C@@H](n2ccc(=O)[nH]c2=O)[C@H](O)[C@@H]1O)N[C@H](Cc1ccccc1)C(=O)NC1CCCCC1	none (no result: Shiga inhibitor, Marburg entry inh, CHX counter, LASV entry inh)
CCOC(=O)NC(=S)Nc1ccc(C(C)(C)C)cc1	Shiga inhibitor 79.9, CHX counter 33.4
Cc1cc(C(=O)CN2C(=O)CCC2=O)c(C)n1Cc1ccccc1	CHX counter 30
O=C(Nc1ccc(Cl)cn1)c1ccccc1F	Shiga inhibitor 88, Marburg entry inh inconclusive, CHX counter 32, LASV entry inh inconclusive
COC(=O)c1ccc(OC)c(Cn2c(=O)n(C)c(=O)c3ccccc32)c1	none (no result: Shiga inhibitor)
c1ccc(CCc2ccccc2-c2nc(-c3cccnc3)no2)cc1	Marburg entry inh inconclusive
Nc1nc(NC(=O)CCC(=O)O)nn1-c1ccccc1	none
COc1ccc(S(=O)(=O)Nc2ccccc2C(=O)Nc2nc(-c3ccc(F)cc3)cs2)cc1OC	Marburg entry inh inconclusive, LASV entry inh 11µM
CC1Cn2c(C(=O)NCCc3ccc(Cl)cc3)cc3cccc(c32)S1 (stereo not given)	none (no result: AMA1-RON2 inh, Shiga inhibitor, Marburg entry inh, CHX counter)
COc1ccc([C@@H]2C[C@H]3[C@@H](CN2S(=O)(=O)c2ccccc2)C(=O)C[C@@H](c2ccc(OC)cc2)N3S(=O)(=O)c2ccccc2)cc1	none (no result: Shiga inhibitor, Marburg entry inh, CHX counter, LASV entry inh)
Cc1ccc(N2CCN(c3ncccc3[N+](=O)[O-])CC2)c(C)c1	AMA1-RON2 inh 13µM, Marburg entry inh inconclusive, LASV entry inh inconclusive
CCOc1ncccc1C(=O)OCC(=O)Nc1cccc(C(C)=O)c1	Marburg entry inh inconclusive
O=C(NCc1nnnn1-c1ccc(F)cc1)C(=O)c1c[nH]c2ccccc12	none (no result: Shiga inhibitor, Marburg entry inh, CHX counter, LASV entry inh)
N#CCCn1nnc2ccccc21	none
COc1ccc(NC(=O)c2ccc([N+](=O)[O-])o2)cc1	Marburg entry inh 11µM
Cc1cccc(C(=O)OCC(=O)NCCCc2ccccc2)c1	Marburg entry inh inconclusive
Cc1ccccc1/C=C/C(=O)N1CCOCC1	Shiga inhibitor 66, CHX counter 31
COc1ccc(-n2ccnc(NCc3ccc(Cl)cc3)c2=O)cc1	none (no result: AMA1-RON2 inh, Shiga inhibitor, Marburg entry inh, CHX counter)
COc1ccc(/C=C/C(=O)OCC(=O)NC(C)CCc2ccccc2)cc1OC (stereo not given)	none (no result: Shiga inhibitor, Marburg entry inh, CHX counter, LASV entry inh)
FC(F)(F)c1cccc(CC2CN(Cc3ccccc3)Cc3ccccc3N2c2cc(Cl)cc(Cl)c2)c1 (stereo not given)	none (no result: Shiga inhibitor, Marburg entry inh, CHX counter, LASV entry inh)
CCc1ccc(-c2cn(C3CCCCC3)c(=S)[nH]2)cc1	CHX counter 18
COc1ccc2nc(S(=O)Cc3ncc(C)c(OC)c3C)[nH]c2c1 (stereo not given)	none
COC(=O)c1ccc(NC(=O)Nc2ccc(F)c(Cl)c2)cc1	Shiga inhibitor 49, CHX counter 28
COc1cccc(C(=O)Nc2cccc3ccccc23)c1OC	Shiga inhibitor 27, Marburg entry inh 8.9µM, CHX counter 20, LASV entry inh inconclusive
CCN(CC)CCN1C(=O)C(=O)/C(=C(/O)c2ccc(OCC(C)C)cc2)C1c1ccncc1 (stereo not given)	none (no result: AMA1-RON2 inh, LASV entry inh)
COCCC(=O)N1CCC(Oc2ccc(C(=O)NC3CCCCC3)cc2)CC1	none (no result: Marburg entry inh, LASV entry inh)
Cc1nn(CC(=O)NCCCN2C(C)CCCC2C)c(=O)c2cc3occc3n12 (stereo not given)	LASV entry inh inconclusive
COc1ccc(/C=C/C(=O)c2ccc3c(c2)OCO3)c(OC)c1	Shiga inhibitor 61, CHX counter 59, LASV entry inh inconclusive
COc1cc2[nH]c3c(N4CCN(c5ccccn5)CC4)ncnc3c2cc1OC	Marburg entry inh 10µM, LASV entry inh inconclusive
Cc1ccc(NC2Nc3cc(C)nn3S2)c(C)c1 (stereo not given)	Shiga inhibitor 83.2, CHX counter 57.3
Cc1cccc(NC(=O)CC2C(=O)NCCN2C(=O)Nc2ccc(Cl)cc2)c1 (stereo not given)	none (no result: Marburg entry inh, LASV entry inh)
NNC(=O)[C@H]1C[C@@H]1c1ccccc1	Marburg entry inh inconclusive, LASV entry inh inconclusive
CCC(C)c1ccc(NC(=O)c2[nH]c(C)c(C(C)=O)c2C)cc1 (stereo not given)	Shiga inhibitor 71, Marburg entry inh inconclusive, CHX counter 23
CC1CCC(C(C)C)C(OCC(O)CN2CCOCC2)C1 (stereo not given)	Marburg entry inh inconclusive
CCCC(=O)Nc1ccc(NC(=O)c2cccc(OC)c2)nc1	Shiga inhibitor 119, CHX counter 33
CC(C)=CCC/C(C)=C/COc1c2ccoc2cc2oc(=O)ccc12	none (no result: AMA1-RON2 inh, Marburg entry inh, LASV entry inh)
